HSP90 inh – inhibitors of HSP90 luciferase refolding in rabbit reticulocyte lysate; luciferase refolding luminescence, 3 h; inhibition, % at 5.6 µM; 290,000 compounds, 0.91% hits; AID 1789;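 active = inhibition above the screen-wide mean plus 3 SD, computed separately per campaign, cut at about 16% in these data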;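 also: inhibitors lower the luminescence because luciferase stays unfolded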
HSF1 inhib – HSF1 inhibition; NIH3T3-HGL HSE-luciferase, MG132-induced, luminescence 8 h; hits give low values; activity change, negative = inhibition, % at 7.5 µM (by protocol); 300,000 compounds, 0.77% hits; AID 2098;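 active = more than half of replicate wells show activity change below -50%, luminescence cut by over half; inconclusive = some wells, but at most half, below -50%; inactive = no replicate well below -50%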;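 also: luciferase reports HSF-1 transcriptional activity via heat shock element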
HSF1 activator – increases HSF-1 driven luciferase reporter signal | activation, % at 9 µM | NIH3T3-HGL HSF-1 luciferase reporter, MG132, 8 h; 100% = twice DMSO control signal | 300,000 compounds, 1.7% hits | AID 504408;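 active = mean replicate activation of at least 50% with a set share of replicates each reaching 50%; inconclusive = only one of those two conditions met; inactive = mean below 50% and too few replicates reaching it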
TWEAK-Fn14 inh – inhibitors of TWEAK-Fn14 interaction signaling. TWEAK-stimulated Fn14 reporter cells, luciferase luminescence, 8 h. inhibition, % at 10 µM. 360,000 compounds, 2% hits. AID 1159606; in the data active = inhibition above about 50%
EBV LMP1 NFkB – Epstein-Barr LMP1 NF-kappaB reporter inhibition; LMP1-induced NF-kappaB luciferase reporter cells, luminescence; 350,000 compounds, 0.69% hits; inhibition, % at 12.5 µM; in the data active = inhibition above about 41%; inconclusive = no clear call, values can overlap the other calls
TROY signal inh – inhibitors of TROY-dependent NF-kB signaling; Q293 LMP1-TROYcd NF-kB luciferase reporter, 4 h; inhibition, % at 10 µM; 360,000 compounds, 0.98% hits; AID 1347056;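 active = compounds whose plate-normalised and pattern-corrected inhibition of the luciferase reporter signal at the single screening dose is 50% or more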
A number is an active result; ! = a repeat was not active. Sampled rows, rich in hits. Any-hit rate of the full collection: about 4.7%.

Screening CCOC(=O)c1cccc(C2=C(CNC(=O)c3ccc([N+](=O)[O-])cc3)[C@H]3CC[C@@H](C2)N3Cc2ccccc2)c1 returned TWEAK-Fn14 inh inactive, EBV LMP1 NFkB inactive and TROY signal inh inactive.
For CC[n+]1c(-c2ccccc2)c2cc(N)ccc2c2ccc(N)cc21 the results were HSF1 inhib inactive, HSF1 activator inactive, TWEAK-Fn14 inh 95, EBV LMP1 NFkB inactive and TROY signal inh 53.
Screening COCC(=O)N1Cc2ccccc2-n2nncc2C1 returned TWEAK-Fn14 inh inactive, EBV LMP1 NFkB inactive and TROY signal inh inactive.
Screening NCCc1cc(O)c(O)cc1O returned TWEAK-Fn14 inh 56!, EBV LMP1 NFkB inactive and TROY signal inh inactive.
For C=C(CO)CC1CC(O)[C@]2(C)OC3CC4OC5C[C@]6(C)O[C@]7(C)CCC8OC9C[C@]%10(C)OC%11C(C)=CC(=O)OC%11CC%10OC9C[C@@H](C)C8OC7CC6O[C@]5(C)C/C=C\C4OC3CC2O1 (stereo partly drawn) the results were HSP90 inh inactive, HSF1 inhib inactive, TWEAK-Fn14 inh inactive, EBV LMP1 NFkB inactive and TROY signal inh inactive.
Screening CC12CCC3c4ccc(OC(=O)N(CCCl)CCCl)cc4CCC3C1CCC2O (stereo not drawn) returned TWEAK-Fn14 inh inactive, EBV LMP1 NFkB inactive and TROY signal inh inactive.
Screening O=S(=O)(c1ccccc1)C1CN1c1c(F)c(F)c(F)c(F)c1F (stereo not drawn) returned TWEAK-Fn14 inh inactive and TROY signal inh inactive.
Screening COc1ccc(-c2ccc3c(c2)CNCc2cnnn2-3)cc1 returned TWEAK-Fn14 inh inactive and TROY signal inh inactive.
C[C@]12CC[C@@H](O)CC1=CCC1C2CC[C@@]2(C)C1CC[C@@H]2O (stereo partly drawn) was read as TWEAK-Fn14 inh inactive, EBV LMP1 NFkB inactive and TROY signal inh inactive.
Screening C[C@]12C[C@H](O)[C@@H](O)C[C@@H]1CC[C@@H]1[C@@H]2CC[C@]2(C)C(=O)CC[C@@H]12 returned TWEAK-Fn14 inh inactive and TROY signal inh inactive.
Screening CCN1/C(=C\C=C\C2=[N+](CC)c3ccccc3C2(C)C)C(C)(C)c2ccccc21 returned HSP90 inh inactive, HSF1 inhib inactive, HSF1 activator inactive, TWEAK-Fn14 inh 100, EBV LMP1 NFkB 71 and TROY signal inh 65.
CCN(CC)S(=O)(=O)c1ccc(NN=C(C#N)C#N)cc1 was read as HSP90 inh inactive, HSF1 inhib inactive, HSF1 activator inactive, TWEAK-Fn14 inh 67, EBV LMP1 NFkB inactive and TROY signal inh 63.
Screening C=C(C=O)CC1CC(O)[C@]2(C)OC3CC4OC5C[C@]6(C)O[C@]7(C)CCC8OC9C[C@]%10(C)OC%11C(C)=CC(=O)OC%11CC%10OC9C[C@@H](C)C8OC7CC6O[C@]5(C)CC5OC5C4OC3CC2O1 (stereo partly drawn) returned HSP90 inh inactive, HSF1 inhib inconclusive, HSF1 activator inactive, TWEAK-Fn14 inh 108, EBV LMP1 NFkB 74 and TROY signal inh 89.
For Cc1cc(C)c(S(=O)(=O)N2Cc3ccccc3-n3nncc3C2)c(C)c1 the results were TWEAK-Fn14 inh inactive, EBV LMP1 NFkB inactive and TROY signal inh inactive.
Screening COc1ccc(CCN)cc1O returned HSF1 inhib inactive, HSF1 activator inactive, TWEAK-Fn14 inh inactive, EBV LMP1 NFkB inactive and TROY signal inh inactive.
`O=C1C=CC(=O)C2C1C1(Cl)C(Cl)=C(Cl)C2(Cl)C1(Cl)Cl` (stereo not drawn) gave TWEAK-Fn14 inh 57, EBV LMP1 NFkB inactive and TROY signal inh inactive.
Screening Cc1ccccc1CN1Cc2cnnn2-c2ccccc2C1C#N (stereo not drawn) returned TWEAK-Fn14 inh 96, EBV LMP1 NFkB inactive and TROY signal inh 56.
CCC(c1nnnn1Cc1ccccc1)N1CCC2(CC1)C(=O)NCN2c1ccccc1 (stereo not drawn) was read as TWEAK-Fn14 inh inactive and TROY signal inh inactive.
For CCCc1nc2ccccc2c(=O)n1-c1ccc(OC)cc1 the results were HSP90 inh inactive, HSF1 inhib inactive, HSF1 activator inactive, TWEAK-Fn14 inh inactive, EBV LMP1 NFkB inactive and TROY signal inh inactive.
For COC(=O)C1=C(c2ccc(F)cc2OCc2ccccc2)C[C@@H]2CC[C@H]1N2C(=O)NC1CCCCC1 the results were TWEAK-Fn14 inh inactive, EBV LMP1 NFkB inactive and TROY signal inh inactive.
For Cc1cc(O)c2c(c1)C(=O)C13C(=C2O)C(=O)[C@H]2[C@@H](O)[C@@H]1[C@H]1[C@H](O)[C@@H]3C(=O)C3=C(O)c4c(O)cc(C)cc4C(=O)C312 (stereo partly drawn) the results were TWEAK-Fn14 inh 72, EBV LMP1 NFkB inactive and TROY signal inh inactive.
`COC(=O)C1=C(c2ccc(Cl)c(C(F)(F)F)c2)C[C@@H]2CC[C@H]1N2C(=O)N1CCC(C)CC1` gave TWEAK-Fn14 inh inactive, EBV LMP1 NFkB inactive and TROY signal inh inactive.
CN(C)CCc1nc2ccccc2c(=O)n1-c1ccccc1 was read as HSP90 inh inactive, HSF1 inhib inactive and HSF1 activator 81.
CN1C(=O)C(=Cc2c(OCc3cnc(Cl)s3)ccc3ccccc23)C(=O)N(C)C1=O was read as HSP90 inh inactive, HSF1 inhib inactive, HSF1 activator 61, TWEAK-Fn14 inh inactive, EBV LMP1 NFkB inactive and TROY signal inh inactive.
`FC(F)(F)c1cccc(NC2=NCCS2)c1` gave TWEAK-Fn14 inh inactive, EBV LMP1 NFkB inactive and TROY signal inh inactive.
`COC(=O)C1=C(c2ccc(F)cc2OCc2ccccc2)C[C@@H]2CC[C@H]1N2C` gave TWEAK-Fn14 inh inactive, EBV LMP1 NFkB inactive and TROY signal inh inactive.
For Cc1ccccc1C(=O)N1Cc2cnnn2-c2ccccc2C1C#N (stereo not drawn) the results were TWEAK-Fn14 inh inactive, EBV LMP1 NFkB inactive and TROY signal inh inactive.
COC(=O)C1=C(c2ccc(OCc3ccccc3)cc2)C[C@@H]2CC[C@H]1N2C was read as TWEAK-Fn14 inh inactive, EBV LMP1 NFkB inactive and TROY signal inh 57.
N#CCCn1cc(C(=O)Nc2ccc([N+](=O)[O-])cc2)c(-c2ccccc2)n1 was read as HSP90 inh inactive, HSF1 inhib -71, HSF1 activator inactive, TWEAK-Fn14 inh inactive, EBV LMP1 NFkB inactive and TROY signal inh inactive.
Screening CC(C)C(O)(C(=O)OCC1=CCN2CCC(O)C12)C(C)O (stereo not drawn) returned TWEAK-Fn14 inh inactive and TROY signal inh inactive.
For C=C1C(=O)O[C@@H]2C[C@@H](C)[C@@H]3C=CC(=O)[C@@]3(C)[C@@H](O)[C@H]12 the results were HSF1 inhib -92, HSF1 activator inactive, TWEAK-Fn14 inh 104, EBV LMP1 NFkB 94 and TROY signal inh inactive.
Screening C[C@@H]1COc2cccc(N3CCN(C)CC3)c2S(=O)(=O)N1 returned TWEAK-Fn14 inh inactive and TROY signal inh inactive.
For C[C@@H]1C[C@H]2OC(=O)C3(CO3)[C@H]2[C@H](O)[C@]2(C)C(=O)C3OC3[C@@H]12 (stereo partly drawn) the results were HSF1 inhib inactive and HSF1 activator inactive.
